# This is a sample that favours compounds with a hit; in the whole collection about 3.2% have one here.
# SSB-PriA inh: blocks PriA binding to SSB C-terminal tail | AlphaScreen SSBct-PriA binding, biotinylated peptide | inhibition, % at 33 µM | 0.6% of 430,000 active | AID 1272365; in the data active = inhibition mostly above about 37%, no sharp cut-off; inactive = mostly below about 20%;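 note: plate controls were negative control peptide for no effect and reference peptide for full effect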
# Rv3671c inh: inhibitors of M. tuberculosis serine protease Rv3671c; P9WHR9; inhibition, % at 5.96 µM; 0.048% of 320,000 active; AID 2606; in the data active = inhibition above about 38%;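 note: extracellular domain of Rv3671c used as enzyme; 0% = enzyme with DMSO and 100% = no enzyme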
# GDH-TPI inh: GDH-TPI coupled enzyme inhibition counter-screen | GDH-TPI coupled enzyme counterscreen, NADH absorbance | inhibition, % at 4.8 µM | 1.2% of 360,000 active | AID 588335; in the data active = inhibition above about 30%;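 note: 0% = DMSO wells and 100% = wells lacking the enzyme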
# FBA Mtb inh: inhibits M. tuberculosis FBA enzyme. 2.3% of 360,000 active. P9WQA3. inhibition, % at 1 µM. purified M. tuberculosis FBA, fluorescence read-out; in the data active = inhibition above about 27%;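 note: 0% = vehicle and 100% = reference inhibitor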
# Target sequence (P9WQA3 whole entry, looked up): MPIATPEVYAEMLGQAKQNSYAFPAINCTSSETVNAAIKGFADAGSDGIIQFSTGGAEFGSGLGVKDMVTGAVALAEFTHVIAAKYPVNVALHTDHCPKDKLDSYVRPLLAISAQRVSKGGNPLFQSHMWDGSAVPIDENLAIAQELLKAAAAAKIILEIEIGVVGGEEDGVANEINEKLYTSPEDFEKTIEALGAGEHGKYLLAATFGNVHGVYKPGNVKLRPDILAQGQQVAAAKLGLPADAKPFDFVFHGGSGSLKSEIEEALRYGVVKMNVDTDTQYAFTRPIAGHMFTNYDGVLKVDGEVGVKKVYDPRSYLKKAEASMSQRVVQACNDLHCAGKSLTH
# Mtb UGM inh: blocks M. tuberculosis UGM enzyme; P9WIQ1; purified UGM, fluorescence polarization probe displacement; inhibition, % at 10 µM; 0.06% of 320,000 active; AID 504406; in the data active = inhibition above about 10%, passing the limit was not always enough; inconclusive = no clear call, values can overlap the other calls
# Mtb betalactam: beta-lactam sensitization of Mtb H37Rv. 0.27% of 330,000 active. inhibition, % at 25 µM. M. tuberculosis H37Rv growth with meropenem, percent inhibition; call rule not given here;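 note: growth measured after seven days incubation then overnight dye step; 0% = bacteria only wells and 100% = bacteria with antibiotic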
# Active calls of the source: *; i = inactive; ? = inconclusive; . = not tested or not shown; + = active, no number.
SMILES,SSB-PriA inh,Rv3671c inh,GDH-TPI inh,FBA Mtb inh,Mtb UGM inh,Mtb betalactam
Cc1nc(C(=O)NCCCO)cc2c1[nH]c1ccccc12,9,-16,6,19,-1,10
CC(=O)c1ccc(N2CCCCCC2)c(F)c1,-19,-12,34*,-6,1,9
CN1CCN(C(=S)c2cn(Cc3cccc(F)c3)c3ccccc23)CC1,25,-2,6,3,-2,0
CC(=O)Nc1ccc(S(=O)(=O)N(C)CC(=O)NN=Cc2cccs2)cc1,-4,.,.,.,.,.
O=C(N/N=C/c1ccc2c(c1)OCO2)c1ccc2c(c1)OCCO2,.,-8,42*,3,2,4
Cc1cc(C=Nn2cnnc2)c(C)n1-c1ccc(Cl)cc1Cl,14,.,.,.,.,.
Cc1cccc[n+]1CCCCCCCCCC[n+]1ccccc1C,-11,4,-4,-6,-3,4
CCC(=O)NC(=S)Nc1ccc(NC(=O)c2cc3ccccc3o2)c(OC)c1,3,-7,32*,1,0,-6
Cc1nc(SCC(=O)Nc2ccccc2C(F)(F)F)cc(-c2ccccn2)n1,-8,.,.,.,.,.
Cc1c(O)ccc2cc(S(=O)(=O)c3ccccc3)c(=O)oc12,-12,-4,3,+,2,-8
COCc1c(C(=O)N/N=C/c2c[nH]c3ccccc23)nnn1-c1nonc1N,.,1,44*,2,2,-9
O=C1N=C(N2CCCCC2)S/C1=C\c1ccc(Cl)cc1,0,1,28,-1,-1,92
O=C(/C=C/c1ccccc1)Nc1nnc(-c2ccco2)o1,-1,13,45*,-3,1,62
O=C1/C(=C/c2ccc(C(=O)O)cc2)CCC/C1=C\c1ccc(C(=O)O)cc1,-1,-6,33*,-4,0,2
CCN(CC)c1ccc(C=Nc2cc(C)cc(C)c2)c(O)c1,7,-4,30,0,3,-1
CNc1cncc(-c2cccnc2)n1,.,.,21,+,.,.
O=C(Cc1ccc([N+](=O)[O-])cc1)c1c(O)cc(O)cc1O,6,-1,35*,-1,1,-5
CCN1CCCc2cc(CCNC(=O)C(=O)NCCc3ccccc3)ccc21,32,.,.,.,.,.
O=C(Nc1cccc(C(=O)O)c1)/C(=C\c1ccc2c(c1)OCO2)NC(=O)c1ccccc1Br,.,.,36*,-1,.,.
O=C(Nc1ccc2oc(-c3ccccc3)nc2c1)c1ccncc1,-10,-4,11,0,2,66
COc1ccc(Cl)cc1C(=O)N1CCN=C1SCc1ccccc1F,-20,.,.,.,.,.
Cc1ccccc1Cn1c(=O)n(Cc2ccc(F)cc2)c(=O)c2nccnc21,5,.,.,.,.,.
CC(C)(Oc1ccc(Cl)cc1)C(=O)N1C2CCC1CC(S(=O)(=O)c1ccccc1)C2 (centres undefined),-2,.,.,.,.,.
FC(F)Oc1ccc(C=Nc2c(-c3ccc(OC(F)F)cc3)nc3n2CCS3)cc1,25,.,.,.,.,.
CCn1nc2cc(C(=O)NCc3cc(C(F)(F)F)cc(C(F)(F)F)c3)ccc2c1OC,12,3,1,39*,0,4
SMILES,SSB-PriA inh,Rv3671c inh,GDH-TPI inh,FBA Mtb inh,Mtb UGM inh,Mtb betalactam
Cc1ccc(C=NNC(=O)Cc2noc3ccccc23)cc1,-1,.,.,.,.,.
Cc1ccc(-n2c(Cc3cccn3C)nnc2SCC(=O)Nc2nc(C)cs2)cc1,16,.,.,.,.,.
CCOC(=O)CCC(=O)Nc1ccc(-c2nc3ccc(C)cc3s2)cc1,-14,.,.,.,.,.
CCCCN1C(=O)Cc2c1nc(N)c1c(N)nc(N(CCC)CCC)c(C#N)c21,39*,-54,12,-5,6,-7
O=C(Nc1ccc(F)cc1)C(=O)c1c(O)[nH]c2ccc([N+](=O)[O-])cc12,2,8,38*,3,2,3
CCOc1ccccc1Oc1c(C)oc2c(CN3CCN(C)CC3)c(O)ccc2c1=O,-17,4,42*,138*,-2,-5
CC(C)(C)c1csc(CN2CCN(CC(=O)NCCc3ccccc3)CC2)n1,-6,.,.,.,.,.
CN(C(=O)Cn1cnc2ccccc21)c1ccccc1,-14,.,.,.,.,.
NS(=O)(=O)c1ccc(O)c(N2C(=O)c3cccc4c(C(=O)c5ccccc5)ccc(c34)C2=O)c1,46*,.,.,.,.,.
O=C(Nc1ccccc1-c1cn2ccsc2n1)c1ccc(C(F)(F)F)nc1,4,.,.,.,.,.
CN(CC(=O)NCCc1cccs1)c1nc2c(C(F)(F)F)cccc2s1,-14,.,.,.,.,.
C/C(=N\Nc1ccc(Cl)c(C(=O)O)c1)c1cccc2ccccc12,.,1,16,-1,4,1
O=C(Nc1ccc(C(=O)Nc2nc(-c3ccccn3)cs2)cc1)NC1CC1,93*,.,.,.,.,.
COc1ccc(-c2coc3cc(OC4OC(CO)C(O)C(O)C4O)ccc3c2=O)cc1 (centres undefined),-9,2,4,5,-1,0
Nc1nc(-c2csc(N)n2)cs1,46*,.,.,.,.,.
Cc1ccn(-c2ccc(C(=O)NCc3ccc(F)c(Cl)c3)cn2)n1,-31,.,.,.,.,.
Cc1nc(-c2cccs2)sc1CNC(=O)Cc1c(C)noc1C,-11,.,.,.,.,.
c1ccc(N=Nc2ccc3cccccc2-3)cc1,51*,11,4,-4,3,72
Cc1c(O)ccc2c(CN3CCC4(CC3)OCCO4)cc(=O)oc12,4,.,.,.,.,.
Cc1cc(NC(=O)c2ccccc2C(F)(F)F)n(-c2nc3c(cnn3-c3ccccc3)c(=O)[nH]2)n1,24,.,.,.,.,.
CCOC(=O)C1=CN(Cc2cccc(F)c2)S(=O)(=O)NC1c1cccc(OC)c1 (centres undefined),47*,.,15,4,.,.
O=C1C=C(O)c2cccc3cccc1c23,7,-6,31*,-2,1,6
O=C(c1ccc(N2CCN(C(=O)c3ccccc3)CC2)cc1)c1cccc(F)c1,-14,-3,38*,-2,-1,11
c1ccc(-c2n[nH]c(-c3ccccn3)n2)nc1,93*,-8,-4,4,1,18
COc1ccc(C)cc1NC(=O)CSc1cc(-c2ccccn2)nc(C)n1,42,.,.,.,.,.
SMILES,SSB-PriA inh,Rv3671c inh,GDH-TPI inh,FBA Mtb inh,Mtb UGM inh,Mtb betalactam
CCN1CCN(CC(O)COc2ccc(C)c(C)c2)CC1 (centres undefined),3,5,4,0,0,-5
C/C(=N/NC(=O)c1n[nH]c2c1CCC2)c1ccc(-c2ccccc2)cc1,-25,.,.,.,.,.
CCn1cc(C(=O)NCC2CCCO2)c2cc(OC)c(OC)cc2c1=O (centres undefined),-15,-4,11,-2,1,-6
O=C(NCCc1ccccc1)c1c(O)c2ccccc2[nH]c1=O,4,-4,13,1,0,3
COc1cc(/C=C2\SC(=O)NC2=O)ccc1OCC(=O)N1CCOCC1,-8,-4,37*,2,1,-6
COc1ccccc1-c1cc(C(=O)N/N=C/c2ccc(C)s2)c2ccccc2n1,.,-8,37*,-1,-3,-6
COc1ccc(OC)c(Nc2nc(CC(=O)NCCc3ccc(F)cc3)cs2)c1,26,.,.,.,.,.
Cc1ccc(NC(=O)CS(=O)(=O)c2cn(C)c3ccccc23)c(C)c1,104*,3,-4,2,2,-4
O=C(Nc1ccc2c(c1)C(=O)Nc1cc(Cl)ccc1O2)c1ccco1,14,.,.,.,.,.
Clc1ccc(C=Cc2ccccn2)cc1,-27,.,18,-1,.,.
CCn1nc(C)c2c1c(=O)n(Cc1ccc(F)cc1)c(=O)n2CC(=O)Nc1cccc(SC)c1,-12,.,.,.,.,.
c1ccc(-c2csc(Nc3cccnc3)n2)nc1,71*,0,5,-1,-1,95
COc1ccccc1C(=O)NC(=S)Nc1cccc2cc(O)ccc12,42*,-29,9,3,-1,38

# Compound activity: PubChem BioAssay, several laboratories
